KAT2A inh = blocks human GCN5L2 histone acetyltransferase | Q92830 | GCN5L2 HAT assay, ThioGlo1 CoA-SH fluorescence | Potency, µM (top dose mostly 58.9 µM), for inactives: at the top dose activity change, negative = inhibition, most hits filed as inhibitors | 390,000 compounds, 0.21% hits; further: potency means the concentration at half of the fitted maximal effect; on the % scale 0 is the no-effect control and ±100 the full control effect
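Free CoA generated was detected with ThioGlo1 (50uM) fluorescence at Ex340nm/Em540nm, read immediately and after 20 min at room temperature. Enzyme, 20 nM in HEPES pH 7.5 buffer, saw compounds 15 min before adding 75uM H3(1-25) peptide and 70uM acetyl-CoA.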
RGS12 GoLoco inh-1 = inhibitors of human Gai1-RGS12 GoLoco interaction (red fluorophore). Gai1:RGS12 GoLoco peptide FP, rhodamine, 10 min. Potency, µM (doses to about 61.6 µM), inactives show at the top dose activity, negative = inhibition, hits mostly inhibitors. 230,000 compounds, 0.44% hits; active means well fitted inhibition curve with a large enough effect, not every such curve was filed as active; inactive means no such curve, though single readings can be large or run the other way; further: potency means the concentration at half of the fitted maximal effect; on the % scale 0 is the no-effect control and ±100 the full control effect; nearly all actives have a fitted effect of over 30% in size
PGK inhibitor = blocks T. brucei phosphoglycerate kinase; PGK/GAPDH coupled, Kinase-Glo luminescence, 60 min; Potency, µM (titrated, usually from 57.5 µM), without a hit: at the top dose activity change, negative = inhibition, actives largely listed as inhibitors; 380,000 compounds, 0.043% hits; further: potency means the concentration at half of the fitted maximal effect; on the % scale 0 is the no-effect control and ±100 the full control effect; nearly all actives have a fitted effect of over 60% in size
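Luminescent ATP detection (Kinase-Glo Plus) follows a 60-minute room-temperature incubation, with wells lacking PGK as controls. Buffer: 100 mM TEA (pH 7.6), 5 mM MgCl2, 0.01% Tween-20. Coupling enzyme GAPDH (100 nM final) supplies unstable 1,3-BPG in-well.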
Pin1 inh = human Pin1 inhibition; Potency, µM (titrated, usually from 115 µM), for inactives: top-dose activity, negative = inhibition, hits mostly inhibitors; Pin1 FP peptide displacement, HiFluor488, 10 min; 390,000 compounds, 0.009% hits; active means well fitted inhibition curve with a large enough effect in the polarisation, with a control signal flat, not every such curve was filed as active; inconclusive means small, poorly fitted or top-dose-only effect, or effect the other way, or a change in a side signal; inactive means no such curve, though single readings can be large or run the other way; the % refers to the polarisation; further: potency means the concentration at half of the fitted maximal effect; on the % scale 0 is the no-effect control and ±100 the full control effect
Target sequence (Q13526 whole entry, looked up): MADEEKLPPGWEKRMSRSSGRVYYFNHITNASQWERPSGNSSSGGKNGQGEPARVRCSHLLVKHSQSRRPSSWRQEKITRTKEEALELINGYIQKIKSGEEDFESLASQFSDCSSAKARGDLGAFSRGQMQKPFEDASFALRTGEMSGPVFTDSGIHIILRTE
PI4K2A inh = PI4K2A (human) kinase inhibition; Q9BTU6; activity change, negative = inhibition, % at 76.9 µM; AID 1346378; purified PI4K2A, ADP-Glo luminescence, 1 h; active compounds read low; 420,000 compounds, 0.13% hits; in the data active means activity change below about -50%; inconclusive means mostly about -30% to -49%;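 further: -100% = wells without enzyme as full effect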
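Compounds are screened against recombinant PI4K2A using PI as substrate and ATP, the latter dispensed at 300 microM. Reactions run one hour at ambient temperature before ADP-Glo detection; full inhibition defined by wells lacking enzyme.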
PI5P4Ka inh = blocks human PI5P4K alpha kinase activity; P48426; PI5P4Kalpha enzyme, ADP-Glo luminescence, 60 min; active compounds read low; max response, %; 330,000 compounds, 1.2% hits; active means max response of -50% or lower; inconclusive means between -30% and -50%; inactive means -30% or higher; further: value at the top dose of about 77 µM; on the % scale 0 is the no-effect control and ±100 the full control effect
Target sequence (P48426 whole entry, looked up): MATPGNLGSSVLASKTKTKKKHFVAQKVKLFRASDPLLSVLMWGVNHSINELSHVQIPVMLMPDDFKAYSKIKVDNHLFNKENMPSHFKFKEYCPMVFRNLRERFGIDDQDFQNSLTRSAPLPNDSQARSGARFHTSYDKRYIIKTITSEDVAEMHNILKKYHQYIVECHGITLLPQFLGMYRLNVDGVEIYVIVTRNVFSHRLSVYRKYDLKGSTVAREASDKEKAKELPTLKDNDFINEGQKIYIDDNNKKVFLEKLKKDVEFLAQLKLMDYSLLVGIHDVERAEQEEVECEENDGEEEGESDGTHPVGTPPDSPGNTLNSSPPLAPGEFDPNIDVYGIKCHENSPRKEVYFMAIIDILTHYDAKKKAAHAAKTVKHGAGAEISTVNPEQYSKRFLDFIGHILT
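Controls without substrate or without enzyme flank wells where PI5P4Kalpha converts substrate using 5 microM ATP (final). Incubation lasts 60 minutes at room temperature; ADP formed is read by ADP-Glo luminescence.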
RGS12 GoLoco inh-2 = disrupts Gai1 binding to human RGS12 GoLoco peptide; shares compounds with RGS12 GoLoco inh-1; 110 compounds, 50% hits; AID 2390; Potency, µM (top dose mostly 57.1 µM), for inactives: top-dose activity, negative = inhibition, usual class: inhibitors; Gai1/rhodamine-RGS12 GoLoco peptide fluorescence polarization
Numbers without * were called inactive; i = inactive; ? = inconclusive; . = not tested or not shown; ! = not confirmed by another sample; [ ] = dose if it differs, or a comment. Rows were chosen to be rich in hits. Some 1.2% of all compounds tested hit in one or more screens of this group. Unless noted, the call rests on the fitted dose curve; in most records, active means well fitted curve in the direction sought with a large enough effect; inconclusive means small, poorly fitted or top-dose-only effect, or another doubt; inactive means no such curve, though single readings can be large; an effect the other way counts as inactive or inconclusive.

SMILES	KAT2A inh	RGS12 GoLoco inh-1	PGK inhibitor	Pin1 inh	PI4K2A inh	PI5P4Ka inh	others
O=C(O)C(S)C(S)C(=O)O (stereo unspecified)	.	.	?	.	-12	-55*
CSc1c2c([nH]c(=O)c1C#N)-c1ccccc1CC2	.	.	.	.	1	-8
COc1ccc2nc(NC(=O)C3CCN(C(=O)c4ccc(F)cc4)CC3)sc2c1	-3%	.	-2%	2%	-1	2
Cc1ccc(S(=O)(=O)N2CCN(Cc3ccccc3C(F)(F)F)CC2)cc1	1.6µM*	-10%	-6%	-1%	6	1
CCN1CCN(Cc2ccc(NC(=O)c3ccc(C)c(NC(=O)c4c[nH]c5cc(C(F)(F)F)ccc5c4=O)c3)cc2C(F)(F)F)CC1	7%	18%	10%	31%	-3	-67*
Cc1cc(C2C(C#N)=C(N)SC(N)=C2C#N)c(C)s1	-25%	116%	-3%	?	-1	-56*
COc1cc2c(cc1OC)C(C)N(C(=O)Cc1ccc(C(F)(F)F)cc1)CC2 (stereo unspecified)	-1%	.	-10%	14%	1	-9
CSc1nc(C)cc(C)c1C#N	-15%	10%	-7%	-13%	3	-50*
COc1ccc(-c2nnc3n2N=C(c2cc(OC)ccc2OC)CS3)cc1	.	.	.	3%	.	.
Cc1noc(C)c1COC(=O)c1ccc2c(c1)S(=O)(=O)c1ccccc1C2=O	-5%	8%	-2%	-2%	1	.
COC(=O)Cn1c2[n+](c3ccccc31)CC(O)CS2 (stereo unspecified)	1%	3%	2%	-6%	8	-3
CC(C)NC(=O)Cn1nnc(-c2cccc(NC(=O)c3ccccc3F)c2)n1	2%	18%	0%	-3%	-2	7
O=C1c2cccc3c([N+](=O)[O-])ccc(c23)C(=O)N1c1ccccn1	0%	28µM*	0%	?	-1	-11	RGS12 GoLoco inh-2=-5%
COc1ccc(N2CSC3=C(C#N)C(c4cc(OC)ccc4OC)CC(=O)N3C2)c(OC)c1 (stereo unspecified)	?	-13%	-2%	51%	-27	-85*
CC(=O)Oc1ccc2c(=O)c(/C=N/c3cc(=O)[nH]c(=S)[nH]3)coc2c1	-26%	-5%	-16%	6%	5	-91*
Cc1ccc(C(=O)N2C(=S)C(c3ccc(F)cc3)=NC23CCN(C)CC3)cc1	-1%	.	-2%	2%	1	-19
COc1ccc(/C=C/c2nc(S(=O)(=O)c3ccccc3)c(NCCCN(C)C)o2)cc1OC	-14%	.	i	7%	-4	-1
CC(=O)N(C1=C(Cl)C(=O)c2ccccc2C1=O)C1CCCCC1	32µM*	-6%	-1%	0%	-6	-87*
C=CCn1c(SCC(=O)Nc2ccc(C(=O)O)cc2)nc2scc(-c3ccccc3)c2c1=O	1%	.	-3%	3%	-2	-92*
CCc1n(CC(O)COCc2ccccc2)c2ccccc2[n+]1C (stereo unspecified)	-21%	3.2µM*	6%	-5%	2	3	RGS12 GoLoco inh-2=16µM*
COc1cc(-c2cnc3c(NC=O)cc(-c4ccccc4)cn23)cc(OC)c1OC	.	.	.	.	-4	-16
Oc1ccc(/C=N/Nc2ccnc3cc(Cl)ccc23)cc1O	-21%	8%	i	?	-2	?
Cc1ccc(/C=C/C(=O)OCC(=O)NC(=O)NCc2ccco2)cc1	-7%	.	-2%	?	-1	?
O=C(Nc1ccccn1)c1ccc(Cl)c(S(=O)(=O)N2CCCC2)c1	-23%	.	i	-5%	-4	-3
COc1ccc(/C=N/NC(=O)c2cc[n+]([O-])cc2)cc1O	0%	.	i	1%	-2	-7
SMILES	KAT2A inh	RGS12 GoLoco inh-1	PGK inhibitor	Pin1 inh	PI4K2A inh	PI5P4Ka inh	others
Cc1ccc(-c2[nH]ncc2CNC(C)c2ccccc2)cc1 (stereo unspecified)	.	.	.	-12%	.	.
CCCOc1ccc(C(=O)NCC(c2ccco2)N(C)C)cc1OC (stereo unspecified)	2%	5%	-7%	33%	-5	5
COc1ccc(-c2nnc(SCC(=O)NCc3ccco3)o2)cc1	-20%	7%	-7%	6%	-4	.
Cc1ccc(S(=O)(=O)n2c(N)nc3ccccc32)cc1	-4%	.	-11%	4%	-2	6
Cc1ccc(N2C(=O)N3[C@H](c4ccc(F)cc4)[C@@H]4C(=O)N(C5CCCCC5)C(=O)[C@@H]4[C@]3(C)C2=O)cc1	-1%	.	i	7%	-5	-65*
Cn1nnnc1SCC(=O)N1CCN(c2ccc(Cl)cc2)CC1	-1%	-37%	-5%	-2%	-2	-3	RGS12 GoLoco inh-2=14µM*
CCN1/C(=C\C(=S)Nc2ccccc2)Sc2ccccc21	-12%	35%	-11%	15%	3	-11
Nc1nc(Nc2ccccc2)nc2ccccc12	-1%	1%	?	4%	?	-22
CC[C@H](C(=O)[C@H](C)[C@H](O)[C@H](C)CCc1ccc(C)c(O)c1C(=O)O)[C@H]1O[C@](CC)([C@@H]2CC[C@@](O)(CC)[C@H](C)O2)C[C@H]1C	0%[21.4 µM]	5%[21.6 µM]	.	.	.	.
CC(C)CCn1c(SCC(=O)N2CC(=O)Nc3ccccc32)nc2scc(-c3cccs3)c2c1=O	-12%	6%	-3%	?	-22	-67*
CCOc1ccccc1N(C(=O)c1snc(C(N)=O)c1N)C(C(=O)NCC1CCCO1)c1ccc2ncccc2c1 (stereo unspecified)	-10%	.	6%	?	-2	1
O=C1/C(=C/C=C/c2ccco2)SC(=S)N1NS(=O)(=O)c1ccccc1	20µM*	42%	?	?	-19	-81*
COc1ccc(C(=O)Nc2noc3ccccc23)cc1	-7%	.	.	-4%	-73*	.
O=C1NC(=Nc2ccccc2)S/C1=C\c1cccnc1	-3%	20%	i	12%	0	?
O=C(Cn1cnc2ccccc21)Nc1cc(C(F)(F)F)ccc1N1CCOCC1	-2%	3%	-8%	4%	-2	15
O=C(NNC(=O)c1ccccc1F)c1cccc(-n2cccc2)c1	?	.	?	.	-20	-68*
CCN(CC(=O)Nc1ccccc1C(F)(F)F)C(=O)C1CC(=O)N(Cc2ccccc2)C1 (stereo unspecified)	2%	.	0%	10%	-1	29
CN1/C(=C\C=N\O)C(C)(C)c2ccccc21	5%	17%	2%	0%	2	5

Screening data: PubChem, National Center for Advancing Translational Sciences (NCATS)
